This excerpt belongs to a sample that is enriched for hits.
TbREL1 primary: TbREL1 inhibition, primary screen; P86926; TbREL1 RNA ligation, FRET fluorescence; inhibition, % at 9.66 µM; 89,000 compounds, 0.49% hits; AID 1117264;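 active = inhibition above the mean inhibition across all screened compounds plus 3 SD, cut at about 11% in these data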;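 also: 0% = plate median of test wells and 100% = NSC42067 control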
Target sequence (P86926 whole entry, looked up): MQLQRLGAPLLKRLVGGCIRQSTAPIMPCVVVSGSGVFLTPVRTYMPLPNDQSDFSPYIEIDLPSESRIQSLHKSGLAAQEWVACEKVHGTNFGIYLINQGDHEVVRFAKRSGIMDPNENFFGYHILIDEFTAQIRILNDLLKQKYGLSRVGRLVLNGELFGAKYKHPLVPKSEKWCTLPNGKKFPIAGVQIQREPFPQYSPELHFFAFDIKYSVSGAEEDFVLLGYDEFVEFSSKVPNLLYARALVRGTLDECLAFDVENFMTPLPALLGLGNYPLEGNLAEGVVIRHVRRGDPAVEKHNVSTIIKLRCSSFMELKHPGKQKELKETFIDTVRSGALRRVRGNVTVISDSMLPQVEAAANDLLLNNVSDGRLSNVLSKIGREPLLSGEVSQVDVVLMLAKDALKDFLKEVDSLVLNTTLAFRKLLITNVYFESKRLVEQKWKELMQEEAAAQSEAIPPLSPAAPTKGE
TbREL1 conf: TbREL1 inhibition, confirmation. shares compounds with TbREL1 primary. TbREL1 RNA ligation, FRET fluorescence. inhibition, % at 9.66 µM. 390 compounds, 37% hits. AID 1117282;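 active = mean inhibition across replicates above a set limit taken from the earlier primary screen, cut at about 11% in these data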;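 also: 0% = REL1 with substrate and DMSO and 100% = REL1 plus control inhibitor NSC42067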
* hit, by the source's call.

SMILES | TbREL1 primary | others
O=C(c1ccccc1)c1c[nH]cc1-c1ccccc1 | -0.6
Nc1ccc(C(=O)O)cc1[N+](=O)[O-] | -0.4
COc1ccc(-n2c(SCC(=O)NCCCSC)nnc2-c2ccncc2)cc1 | -2.6
CCCNC(=O)C/C(C)=N/NC(=O)C(=O)Nc1ccccn1 | 2.5
COC(=O)[C@]12C[C@H](CC(=O)NCc3cccc(C(F)(F)F)c3)C(=O)N(Cc3ccc4c(c3)OCO4)C1=C[C@H](C(C)C)O[C@@H]2C1CC1 | -0.4
COc1ccc(N2CCN(CCCNC(=O)CCc3cccc(Cl)c3)CC2)cc1 | -3.5
C[C@H]1[C@@H](OC(=O)Nc2ccccc2Cl)CC[C@@]23CCCN2C(=O)CCC[C@@H]13 | -2.4
CN(C)CCCN(C(=O)c1ccc(S(=O)(=O)N(C)C2CCCCC2)cc1)c1nc2ccc(Br)cc2s1 | 16.0* | TbREL1 conf=8.2
Cn1cccc1C(=O)N1CCN(S(=O)(=O)c2ccc([N+](=O)[O-])cc2)CC1 | -0.5
COC(=O)C1=C(C)N(C)C(=NCc2ccccc2C(F)(F)F)NC1c1ccc(F)cc1 (stereo not drawn) | 10.9
C=CCN1C(=O)[C@H](CC(=O)NCC23CC4CC(CC(C4)C2)C3)[C@@]2(C(=O)OCC)CCCC=C12 | 5.7
O=C(COC(=O)Cc1ccc(Br)cc1)NC1CC1 | -1.3
Cc1[nH]c2ccccc2c1CC(=O)Nc1ccc(N(C)c2cccnc2)c(-c2cccc(Cl)c2)c1 | -0.6
Cc1ccc2nsnc2c1NC(=O)CCl | 11.2* | TbREL1 conf=3.7
CN=C1S/C(=C/c2cc(C)n(Cc3ccccc3)c2C)C(=O)N1C | -1.0
Nc1ccc2c(S(=O)(=O)O)cccc2c1S(=O)(=O)O | 10.6
Cc1ccc(-n2c(SCc3nc4ccccc4[nH]3)nnc2-c2ccccn2)cc1 | -0.1
C[C@H]1[C@@H](OC(=O)NCCc2ccccc2)CC[C@@]23CCCN2C(=O)CCC[C@@H]13 | -0.7
O=C(Nc1ccc(F)cc1)OCc1cn(Cc2ccccc2)nn1 | -1.7
O=C(CSc1nnc(-c2cccs2)o1)c1cccc([N+](=O)[O-])c1 | 0.5
CN(CCC#N)C(=O)COC(=O)c1c2c(nc3ccccc13)/C(=C/c1ccco1)CC2 | 20.8*
O=C(CSc1nc2sc3c(c2c(=O)n1-c1ccc(Cl)cc1)CCC3)Nc1ccc(C(=O)O)cc1 | -0.8
COc1ccc(OC)c(S(=O)(=O)n2c(CN3CCOCC3)nc3ccccc32)c1 | 1.7
O=C(NNc1cc(N2CCCC2)nc(N2CCCC2)n1)c1ccc([N+](=O)[O-])cc1 | -4.9
CCn1c(Cc2cccs2)nnc1SCC(=O)Nc1ccccc1-c1ccccc1 | 0.6
SMILES | TbREL1 primary | others
c1ccc(-c2c(-c3ccccc3)n(Cc3ccco3)c3ncnc(NCCCn4ccnc4)c23)cc1 | -1.9
Cc1ccc(-n2c(SCC(=O)N/N=C/C=C\c3ccccc3[N+](=O)[O-])nnc2-c2ccccc2)cc1 | -1.8
Cc1cccc(C)c1OCc1cccc(C2Nc3ccccc3C(=O)N2Cc2ccco2)c1 (stereo not drawn) | 3.2
O=C(c1cc(-c2ccc(F)cc2)no1)N1CCN(Cc2ccc3c(c2)OCO3)CC1 | -3.4
COC(=O)C1=C(C)N(C)C(=NCc2ccc(C(F)(F)F)cc2)NC1c1ccc(F)cc1 (stereo not drawn) | 7.1
Cc1cc(C)n(CC(=O)N/N=C/c2ccc([N+](=O)[O-])s2)n1 | 1.5
Cc1nc2cc(-c3ccsc3-n3c(C)ccc3C)[nH]n2c(=O)c1Cl | 26.6* | TbREL1 conf=2.9
c1nc(NCC2CCCCO2)c2cc(-c3ccc4c(c3)OCO4)ccc2n1 (stereo not drawn) | 8.8
COc1ccc(C(=O)c2c(C(F)(F)F)oc3c2C(=O)c2ccccc2C3=O)cc1OC | 3.7
CC(=O)NS(=O)(=O)c1ccc(NC(=O)/C=C/c2ccco2)cc1 | 14.8* | TbREL1 conf=12.3*
O=C1N/C(=N/N=C/c2ccco2)SC1Cc1ccccc1 (stereo not drawn) | 11.3* | TbREL1 conf=4.0
COc1ccc2c(=O)c3c(=O)n(Cc4ccco4)c(-c4ccccc4)nc3oc2c1 | 0.1
Nc1nc(Nc2cccc(Cl)c2)nc(NCc2ccco2)c1[N+](=O)[O-] | 11.1*
NC(=O)C1CCN(c2ncc(Br)cn2)CC1 | 8.3
